# Experimental data: PubChem BioAssay (NCI)
# About 83,000 compounds went through this panel and 20% of them were active in at least one assay; those are over-represented in the sample as a whole.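 Cell lines were cultured in 96-well plates, exposed to a single compound concentration, and assessed for percent growth 48 hours later.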 A number with no mark means an inactive call. Calls of active or inactive are those of the source. Rule for the calls: active = growth percent below 10; inactive = the rest.
# Experiments:
# Test in all cases: NCI-60 one-dose screen, 48 h (100 = growth as untreated, 0 = no growth, -100 = all killed)
# Details in all cases: 10 µM unless noted
# NCI-H23 lung = system: NCI-H23 lung
# NCI-H226 lung = system: NCI-H226 lung
# NCI-H322M lung = system: NCI-H322M lung
# HOP-62 NSCLC = system: HOP-62 NSCLC
# NCI-H460 lung = system: NCI-H460 lung
# HOP-92 NSCLC = system: HOP-92 NSCLC
# NCI-H522 lung = system: NCI-H522 lung
# A549/ATCC NSCLC = system: A549/ATCC NSCLC
# 786-0 renal = system: 786-0 renal
# COLO 205 colon = system: COLO 205 colon
# DU-145 prostate = system: DU-145 prostate
# K-562 leukemia = system: K-562 leukemia
# MALME-3M melanoma = system: MALME-3M melanoma
# MDA-MB-231 breast = system: MDA-MB-231 breast
# RXF 393 renal = system: RXF 393 renal
# SF-268 CNS = system: SF-268 CNS
# SF-295 CNS = system: SF-295 CNS
# SF-539 CNS = system: SF-539 CNS
# UACC-257 melanoma = system: UACC-257 melanoma
# M14 melanoma = system: M14 melanoma
SMILES,growth (NCI-H23 lung),growth (NCI-H226 lung),growth (NCI-H322M lung),growth (HOP-62 NSCLC),growth (NCI-H460 lung),growth (HOP-92 NSCLC),growth (NCI-H522 lung),growth (A549/ATCC NSCLC),growth (786-0 renal),growth (COLO 205 colon),growth (DU-145 prostate) [%],growth (K-562 leukemia),growth (MALME-3M melanoma),growth (MDA-MB-231 breast),growth (RXF 393 renal),growth (SF-268 CNS),growth (SF-295 CNS),growth (SF-539 CNS),growth (UACC-257 melanoma),growth (M14 melanoma)
O=C(Nc1ccc(-c2ccc3c(c2)NC(=O)/C3=C\c2ccc[nH]2)cc1)Nc1ccc(Cl)c(Cl)c1,37.8%,78.1%,73.4%,61.9%,17.4%,88.5%,63%,62%,35.9%,58%,54.3,39%,68.7%,71.5%,-1.35% (active),48.9%,23.3%,-48.9% (active),76%,59.3%
O=C(c1ccc(O)cc1)C1[C@H](c2ccc(Cl)cc2)[C@@H](c2ccccc2)NC12C(=O)Nc1ccc(Br)cc12 (stereo not given in full),-58.7% (active),-54.7% (active),-4.19% (active),-28.9% (active),-45.9% (active),-32.2% (active),-20.8% (active),5.99% (active),-52.1% (active),-86.3% (active),13.4,-41.7% (active),-49% (active),-79.4% (active),-85.9% (active),3.93% (active),-60.8% (active),-37.5% (active),65.9%,-56.8% (active)
COc1cccc(/C=C/c2nc3ccccc3c(=O)n2CC(=O)Nc2ccccc2)c1,59.2%,13.9%,72.3%,4.65% (active),51.4%,19.5%,53.3%,16.9%,-8.65% (active),75.5%,87.8,93%,56.1%,-29% (active),0.184% (active),69.5%,48.8%,11.8%,67.8%,47.8%
COc1ccc([C@H]2C(C(=O)c3ccc(Cl)cc3)C3(N[C@@H]2c2ccccc2)C(=O)Nc2ccccc23)cc1 (stereo not given in full),21.2%,24.9%,54.5%,51%,18.3%,23%,29.5%,31%,28.4%,-6.01% (active),52,18.8%,32.2%,25.8%,15.8%,37.3%,15.2%,34.5%,44%,53%
Fc1ccc(F)c(CNc2nc(SCCN3CCOCC3)nc3c2cnn3CC(Cl)c2ccc(Br)cc2)c1 (stereo not given),40.3%,16.2%,75.2%,47.8%,6.7% (active),20.1%,37.6%,20.9%,17.7%,-57% (active),43.3,10.6%,-30% (active),6.86% (active),-4.06% (active),30.1%,5.06% (active),17.9%,6.07% (active),18.1%
O=C1Nc2cc(-c3ccc(NS(=O)(=O)c4ccc(C(F)(F)F)cc4)cc3)ccc2/C1=C/c1ccc[nH]1,11%,49.7%,44%,43.5%,5.56% (active),42.8%,-18.4% (active),18.7%,40.8%,23.9%,40.6,11.4%,63.3%,66.7%,25%,55.5%,17.6%,42.4%,26.3%,55.3%
COc1ccc(N=Nc2c(N)nn3c(-c4cc5cc(Br)ccc5oc4=O)ccnc23)cc1,-4.72% (active),-42.1% (active),30.1%,2.1% (active),3.1% (active),-3.29% (active),0.558% (active),39.3%,5.11% (active),35.8%,37.3,48.4%,46.4%,-27.3% (active),-41.8% (active),23.2%,-33.6% (active),15.6%,78.1%,52.5%
